Only some compounds are listed: those with a hit (about 19% of all), similar ones and a draw of the others.
DT40 TDP1 CPT = growth inhibition of DT40 Tdp1-/-;hTDP1 cells with camptothecin (screen for TDP1 inhibitors); 12% of 420,000 active; chicken DT40 Tdp1-/-;hTDP1 cells + 20 nM CPT, ATP luminescence, 48 h; Potency, µM (titrated, usually from 46.2 µM), most hits filed as inhibitors; also: nearly all actives have a fitted effect of over 55% in size
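Chicken DT40 Tdp1-/- cells stably complemented with human TDP1 were seeded at 400 cells/well in medium containing 20 nM camptothecin, exposed to pin-transferred compounds, and grown at 37 °C for at least 48 hr. Viability was read as ATP luminescence.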
HT1080 IDH1KD tx = HT-1080 IDH1 knockdown cell toxicity (counter line). HT-1080 IDH1 knockdown viability, ATP luminescence, 48 h. Potency, µM (series often up to 46.1 µM), most hits filed as cytotoxic. 2% of 360,000 active
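HT-1080-IDH1KD cells (IDH1 knocked down), 750/well in RPMI with 5% FBS, treated with compound 48 h at 37 degrees C. Viability by CellTiter-Glo luminescence, normalised to DMSO and no-cell wells; concentration-response curves classed.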
HT1080-NT tox = kills 2HG-producing HT-1080-NT fibrosarcoma cells; HT-1080-NT fibrosarcoma viability, CellTiter-Glo ATP luminescence, 48 h; Potency, µM (series often up to 46.1 µM), most hits filed as cytotoxic; 1.6% of 360,000 active;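 also: NT is the 2HG producing partner of a matched IDH1 knockdown line; nearly all actives have a fitted effect of over 55% in size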
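Compounds were tested in concentration-response format on HT-1080-NT cells for 48 hours at 37 degrees C. Cell viability came from CellTiter-Glo luminescence; curves were classified by r2, response magnitude and activity.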
ELG1 DNA repair = ELG1-dependent DNA repair inhibition | HEK293T ELG1-luciferase reporter, luminescence, 16 h; DNA damage induced by 5-fluorouridine | 2.3% of 330,000 active | AID 504467 | Potency, µM (doses to about 46.1 µM), most hits filed as inhibitors; also: nearly all actives have a fitted effect of over 55% in size
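Quantitative HTS, concentration-response format. 2,000 cells/well co-treated with 5-fluorouridine and compound, 16 hr in 5% CO2 at 37 °C; ONE-Glo luminescence read after 30 min.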
IL1B secr inh = blocks inflammasome-driven IL-1 beta release. 4.7% of 360,000 active. THP-1 LPS/ATP IL-1B secretion, AlphaLISA, 16 h; active compounds read low. AID 743279. activity change, % at 57.5 µM; in the data active = activity change below about -50%; inconclusive = mostly about -30% to -49%
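THP-1 cells pretreated 1 hr with compounds (up to 57.5 uM final), then stimulated with LPS (250 ng/mL final) plus ATP (1.25 mM final); secreted IL-1B measured by AlphaLISA after 16 hr, decreased signal indicating inhibition.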
DT40 TDP1 no CPT = qHTS for Inhibitors of human tyrosyl-DNA phosphodiesterase 1 (TDP1): qHTS in cells in absence of CPT. DT40 Tdp1-/- hTDP1 cells, no CPT, ATP luminescence, 48 h. Potency, µM (series often up to 46.2 µM), hits mostly inhibitors. 15% of 420,000 active. AID 686978, 2013; also: nearly all actives have a fitted effect of over 55% in size
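DT40 Tdp1-/-;hTDP1 cells, no CPT (DMSO vehicle only), 400 cells/well; compounds pin-transferred; ≥48 hr, 37 °C; CellTiter-Glo 30 min RT dark, luminescence read.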
Each line names hits and unclear results; the compound was inactive in the other large screens. Unless noted, calls follow the shape of the dose curve; as a rule, active = well fitted curve in the direction sought with a large enough effect; inconclusive = small, poorly fitted or top-dose-only effect, or another doubt; inactive = no such curve, though single readings can be large; an effect the other way counts as inactive or inconclusive.

Cc1ccc(-c2nc3ccc(Cl)cn3c2Nc2ccccc2C)s1	DT40 TDP1 CPT 20.6µM, DT40 TDP1 no CPT 16.4µM (no result: HT1080 IDH1KD tx, HT1080-NT tox, ELG1 DNA repair, IL1B secr inh)
N#Cc1ccc(CN2CC[C@@]3(CCCN(C(=O)Oc4ccccc4)C3)C2)cc1	DT40 TDP1 no CPT inconclusive (no result: HT1080 IDH1KD tx, HT1080-NT tox, ELG1 DNA repair, IL1B secr inh)
CC(=O)O[C@H]1C[C@@H]2CC[C@@H]3[C@H](CC[C@]4(C)C(=O)CC[C@@H]34)[C@@]2(C)C[C@@H]1OC(C)=O	DT40 TDP1 CPT 23.1µM, DT40 TDP1 no CPT inconclusive
CN(C)N=O	none
Cc1cccc(N2C(=O)NC(=O)/C(=C\c3cccn3-c3ccc(Cl)cc3)C2=O)c1	DT40 TDP1 CPT 10.3µM, HT1080 IDH1KD tx inconclusive, HT1080-NT tox inconclusive, ELG1 DNA repair inconclusive, IL1B secr inh -89.8, DT40 TDP1 no CPT 20.6µM
COC(=O)C1=C(c2ccc(OCc3ccccc3)cc2)C[C@@H]2CC[C@H]1N2C(=O)NCc1ccc2c(c1)OCO2	DT40 TDP1 CPT 5.8µM, DT40 TDP1 no CPT 4.1µM (no result: ELG1 DNA repair)
CCOc1ccc(/C=C/c2nc(C#N)c(NCc3ccccc3)o2)cc1	DT40 TDP1 CPT inconclusive, DT40 TDP1 no CPT 1.16µM (no result: HT1080 IDH1KD tx, HT1080-NT tox, ELG1 DNA repair, IL1B secr inh)
COc1cccc(OC)c1-c1nn2c(-c3n[nH]c4c3CCC4)nnc2s1	DT40 TDP1 CPT 6.31µM, DT40 TDP1 no CPT 5.62µM (no result: HT1080 IDH1KD tx, HT1080-NT tox, ELG1 DNA repair, IL1B secr inh)
CCOC(=O)C1(c2ccccc2)CCN(CCC(C#N)(c2ccccc2)c2ccccc2)CC1	DT40 TDP1 CPT 13µM, HT1080 IDH1KD tx inconclusive, DT40 TDP1 no CPT 6.51µM (no result: ELG1 DNA repair)
COc1ccc(NC(=O)CSc2nc(-c3cccs3)cc(C(F)(F)F)n2)cc1Cl	DT40 TDP1 CPT 16.4µM, DT40 TDP1 no CPT 23.1µM (no result: HT1080 IDH1KD tx, HT1080-NT tox, ELG1 DNA repair, IL1B secr inh)
Cc1ccc(OCC(=O)N2CCN(CCc3ccncc3)CC2)cc1C	none (no result: HT1080 IDH1KD tx, HT1080-NT tox, ELG1 DNA repair, IL1B secr inh)
CC(=O)Cc1c[nH]c2ccccc12	DT40 TDP1 CPT inconclusive, DT40 TDP1 no CPT inconclusive (no result: HT1080 IDH1KD tx, HT1080-NT tox, IL1B secr inh)
COC(=O)C1=C(c2cccc(OCc3ccccc3)c2)C[C@@H]2CC[C@H]1N2C(=O)NCc1ccccc1OC	DT40 TDP1 CPT inconclusive, IL1B secr inh inconclusive, DT40 TDP1 no CPT 23µM
CC(C)CN(CC(C)C)c1ccc(C=C2C(=O)NC(=S)NC2=O)cc1[N+](=O)[O-]	DT40 TDP1 CPT inconclusive, DT40 TDP1 no CPT 20.6µM
O=C1NC(=O)C(CCc2ccncc2)(Cc2ccc(OCc3ccccc3)cc2)C(=O)N1	ELG1 DNA repair inconclusive
Cc1cc(NC(=O)CSc2nc3c(c(=O)n2-c2ccc(Cl)cc2)SCC3)no1	HT1080-NT tox inconclusive (no result: ELG1 DNA repair)
CCCCC[C@@H](O)C1C(=O)OC(C)[C@H](O)/C=C/C=C/C=C/C=C/C=C(\C)C(O)C(O)C(O)C[C@H](O)C[C@H](O)C[C@H](O)C[C@H](O)C[C@@H]1O (some centres not stated)	none (no result: HT1080 IDH1KD tx, HT1080-NT tox, ELG1 DNA repair, IL1B secr inh)
CCOC(=O)c1c(C)n(Cc2ccco2)c2c1cc(O)c1ccccc12	DT40 TDP1 CPT inconclusive, DT40 TDP1 no CPT inconclusive
CC(C)c1ccc(Cc2cn3cc(-c4cc5ccccc5oc4=O)nc3s2)cc1	DT40 TDP1 CPT 0.26µM, DT40 TDP1 no CPT 0.18µM (no result: HT1080 IDH1KD tx, HT1080-NT tox, ELG1 DNA repair, IL1B secr inh)
COC(=O)C1=C(c2cccc(OCc3ccccc3)c2)C[C@@H]2CC[C@H]1N2C	DT40 TDP1 CPT inconclusive, DT40 TDP1 no CPT inconclusive (no result: ELG1 DNA repair)
COC(=O)C1=C(c2cccc(OCc3ccccc3)c2)C[C@@H]2CC[C@H]1N2C(=O)NCc1ccc(OC)cc1	DT40 TDP1 CPT 12µM, DT40 TDP1 no CPT 16µM
CCOC(=O)c1c(C=O)c2ccccc2n1Cc1ccccc1	none

Assay outcomes as filed in PubChem BioAssay.
